A number with no mark means an inactive call.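 The calls were made as follows: active = growth AUC significantly below the DMSO wells by Dunnett test; inactive = the rest.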
system: Bacillus 1 (Bacillus foraminis); assay: relative growth (AUC of 72 h growth curve relative to DMSO control, dAUC) (ratio); higher = more growth (less inhibition), active = hit call of the paper; details: 20 µM
Experimental: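 Environmental bacterial isolates (Iceland stream sediment and Silwood Park soil) and whole stream-sediment communities were grown in LB from a 1:100 dilution with each pesticide at 20 µM (1% DMSO). A600 was read hourly for 72 h and the area under a spline-fitted growth curve (AUC) was computed. dAUC is the mean AUC of 3 biological replicates divided by the mean AUC of the DMSO controls. Significance was tested by Dunnett's test against the DMSO control.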

Compound	relative growth
CC(C)CC(C)c1sccc1NC(=O)c1cn(C)nc1C(F)(F)F (stereo not given)	0.959
Oc1ccc(Cl)cc1Cc1cc(Cl)ccc1O	0.81
CC[C@H](C)[C@H]1O[C@]2(C=C[C@@H]1C)C[C@@H]1C[C@@H](C/C=C(\C)[C@@H](O[C@H]3C[C@H](OC)[C@@H](O[C@H]4C[C@H](OC)[C@@H](O)[C@H](C)O4)[C@H](C)O3)[C@@H](C)/C=C/C=C3\CO[C@@H]4[C@H](O)C(C)=C[C@@H](C(=O)O1)[C@]34O)O2.CO[C@H]1C[C@H](O[C@H]2[C@H](C)O[C@@H](O[C@@H]3/C(C)=C/C[C@@H]4C[C@@H](C[C@]5(C=C[C@H](C)[C@@H](C(C)C)O5)O4)OC(=O)[C@@H]4C=C(C)[C@@H](O)[C@H]5OC/C(=C\C=C\[C@@H]3C)[C@]54O)C[C@@H]2OC)O[C@@H](C)[C@@H]1O	0.944
ClC1C(Cl)C(Cl)C(Cl)C(Cl)C1Cl (stereo not given)	1.11
CC1(C)C(C=C(Cl)Cl)C1C(=O)OC(C#N)c1ccc(F)c(Oc2ccccc2)c1 (stereo not given)	0.94
CSc1nnc(C(C)(C)C)c(=O)n1N	0.94
COC(=O)NC(=S)Nc1ccccc1NC(=S)NC(=O)OC	0.942
COc1cc(OC)nc(NC(=O)NS(=O)(=O)c2ncccc2C(=O)N(C)C)n1	1.08
Cc1c(COC(=O)[C@@H]2[C@H](/C=C(\Cl)C(F)(F)F)C2(C)C)cccc1-c1ccccc1 (racemic)	0.976
CCCCCCCCCCCCNC(=N)N	0.691 (active)
CC1(C)C(C=C(Cl)Cl)C1C(=O)OC(C#N)c1cccc(Oc2ccccc2)c1 (stereo not given)	1.11
CSc1nc(NC(C)C)nc(NC(C)C)n1	0.945
CN1COCN(Cc2cnc(Cl)s2)/C1=N\[N+](=O)[O-]	1.02
CNC(=O)c1cc(Cl)cc(C)c1NC(=O)c1cc(Br)nn1-c1ncccc1Cl	1.01
CCc1cnc(C2=NC(C)(C(C)C)C(=O)N2)c(C(=O)O)c1 (stereo not given)	1.11
Cc1cc(C)c(C2=C(OC(=O)CC(C)(C)C)C3(CCCC3)OC2=O)c(C)c1	0.993
COC(=O)c1ccccc1S(=O)(=O)NC(=O)Nc1nc(C)nc(OC)n1	1.05
CCNC(=O)NC(=O)/C(C#N)=N/OC	1.04
N#Cc1c[nH]cc1-c1cccc2c1OC(F)(F)O2	0.935
CCOc1cc(Oc2ccc(C(F)(F)F)cc2Cl)ccc1[N+](=O)[O-]	0.956

Compound	relative growth
COP(N)(=O)SC (stereo not given)	0.871
CC1(C)CON(Cc2ccccc2Cl)C1=O	1.03
CNC(=O)ON=C(C)SC	0.996
CC(Oc1ccc(Oc2nc3ccc(Cl)cc3o2)cc1)C(=O)O (stereo not given)	1.02
C[N+]1(C)CCCCC1	1.04
O=C(NCCc1ncc(C(F)(F)F)cc1Cl)c1ccccc1C(F)(F)F	0.999
CS(=O)(=O)NC(=O)c1cc(Oc2ccc(C(F)(F)F)cc2Cl)ccc1[N+](=O)[O-]	1.04
CC1(C)[C@H](C(=O)O[C@H](C#N)c2cccc(Oc3ccccc3)c2)[C@@H]1C=C(Br)Br	1.1
COCC(=O)N(c1c(C)cccc1C)C(C)C(=O)OC (stereo not given)	1.11
CC1(C(=O)Nc2ccc(O)c(Cl)c2Cl)CCCCC1	1.01
Cc1ccc(/N=C/N(C)/C=N/c2ccc(C)cc2C)c(C)c1	1.01
CN(C)C(CSS(=O)(=O)O)CSS(=O)(=O)O	1.07
CNC(=O)/C=C(\C)OP(=O)(OC)OC	0.96
O=C(Nc1ccc(F)cc1F)c1cccnc1Oc1cccc(C(F)(F)F)c1	1.07
COC(=O)N(OC)c1ccccc1COc1ccn(-c2ccc(Cl)cc2)n1	1.06
CCOC(=O)OC1=C(c2cc(C)ccc2C)C(=O)N[C@]12CC[C@@H](OC)CC2	1.03
CC[C@H]1CCC[C@H](O[C@H]2CC[C@H](N(C)C)[C@@H](C)O2)[C@@H](C)C(=O)C2=C[C@@H]3[C@@H](C=C(C)[C@@H]4C[C@@H](O[C@@H]5O[C@@H](C)[C@H](OC)[C@@H](OC)[C@H]5OC)C[C@@H]34)[C@@H]2CC(=O)O1.CC[C@H]1CCC[C@H](O[C@H]2CC[C@H](N(C)C)[C@@H](C)O2)[C@@H](C)C(=O)C2=C[C@H]3[C@@H]4C[C@H](O[C@@H]5O[C@@H](C)[C@H](OC)[C@@H](OC)[C@H]5OC)C[C@H]4C=C[C@H]3C2CC(=O)O1	1.04
COc1cc(C)c(C(=O)c2c(OC)ccc(Br)c2C)c(OC)c1OC	1.03
CCOc1ccc(C(C)(C)COCc2cccc(Oc3ccccc3)c2)cc1	0.954
Fc1ccc([C@]2(Cn3cncn3)O[C@H]2c2ccccc2Cl)cc1 (racemic)	0.994

— the supplement of paper PMC12067926
